# Measurements reported in PubChem BioAssay (Tox21).
# Unmarked numbers belong to inactive results. Records with an inconclusive call do not appear. Where a call stands in place of a potency, no number is given. Activity calls are given as the source filed them. Unless noted, calls follow the shape of the dose curve; as a rule, active = well fitted curve in the direction sought with a large enough effect in the repeat runs; inconclusive = weak or mixed curves; inactive = no such curve, though single readings can be large; an effect the other way counts as inactive or inconclusive.
# Key:
# [1] = qHTS assay to identify small molecule antagonists of the androgen receptor (AR) signaling pathway using the MDA cell line in the presence of 0.5 nM R1881 - cell viability counter screen (AID 1259242); also: nearly all actives have a fitted effect of over 45% in size
# How it was run: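 Viability of MDA-kb2 cells was multiplexed with the luciferase AR readout; after 16 hr with compounds and R1881 at 0.5 nM final, CellTiter-Fluor fluorescence was recorded.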
# [2] = target: Estrogen receptor (Homo sapiens) (UniProt P03372); assay: qHTS assay to identify small molecule antagonists of the estrogen receptor alpha (ER-alpha) signaling pathway using the BG1 cell line in the presence of 0.1 nM 17-beta-estradiol (AID 1259244); also: nearly all actives have a fitted effect of over 50% in size
# How it was run: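 Estradiol at 0.1 nM (final) stimulates the endogenous ER-alpha of VM7Luc4E2 cells carrying an ERE-driven luciferase; compounds are co-incubated 22 h at 37C and luciferase output quantified by luminescence.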
# [3] = qHTS assay to identify small molecule HDAC inhibitors (AID 1259364);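 also: wild-type HCT-116 cells with endogenous class I/II HDAC activity; top concentration of the series differs between compounds; nearly all actives have a fitted effect of over 45% in size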
# How it was run: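 Read-out: luminescence of HDAC-Glo I/II reagent, 30 min RT, reflecting class I/II deacetylase activity in whole HCT-116 cells pre-exposed 2 h to DMSO-dissolved compounds.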
# [4] = qHTS assay to identify small molecule HDAC inhibitors - cell viability counter screen (AID 1259365); also: series mostly up to about 92 µM; nearly all actives have a fitted effect of over 50% in size
# How it was run: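 After overnight seeding at 1,500 cells per well, wild-type HCT-116 cultures took up compounds in DMSO for 2hr at 37 C. Viable cell content came from luminescence with CellTiter-Glo.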
# [5] = qHTS assay to identify small molecule agonists of the sonic hedgehog signaling (Shh) pathway - cell viability counter screen (AID 1259366); also: nearly all actives have a fitted effect of over 50% in size; also: potency is read from the fitted curve at half-maximal effect
# How it was run: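 Same-well cytotoxicity read. Gli1-Luc reporter 3T3 cells; compounds 24hr, 37C/5% CO2; CellTiter-Fluor fluorescence.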
# [6] = qHTS assay to identify small molecule antagonists of the sonic hedgehog signaling (Shh) pathway - cell viability counter screen (AID 1259367); also: nearly all actives have a fitted effect of over 55% in size; also: potency is read from the fitted curve at half-maximal effect
# How it was run: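 Cells: 3T3 Gli1-Luc, 2,000/well, 4 hr pre-incubation. Compounds in DMSO, then conditioned medium. Incubation 24 hr, 37C, 5% CO2. CellTiter-Fluor at 23 hr, 1 hr, fluorescence.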
# [7] = qHTS assay to identify small molecule agonists of the sonic hedgehog signaling (Shh) pathway (AID 1259368; calls by dose curve;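 also: NIH/3T3-derived 3T3Gli1-Luc cells carrying a stable Gli1-driven firefly luciferase reporter; series mostly up to about 92 µM; nearly all actives have a fitted effect of over 15% in size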)
# How it was run: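 A Gli1 transcriptional response element controlled firefly luciferase in 3T3Gli1-Luc cells. Compounds and a positive control were added 4 hr after plating, and cells were incubated a further 24 hr at 37 C before luminescence detection.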
# [8] = qHTS assay to identify small molecule antagonists of the sonic hedgehog signaling (Shh) pathway (AID 1259369; calls by dose curve; also: nearly all actives have a fitted effect of over 45% in size; also: potency is read from the fitted curve at half-maximal effect)
# How it was run: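 For antagonist detection, the reporter line received test compounds together with conditioned medium, incubated 24hr at 37 C, 5% CO2, then luminescence was recorded following 30min room-temperature luciferase reagent incubation.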
# [9] = target: Estrogen receptor beta (Homo sapiens) (UniProt Q92731); assay: qHTS assay to identify small molecule agonists of the estrogen receptor beta (ER-beta) signaling pathway (AID 1259377; active = well fitted activation curve with a large enough effect in the signal ratio in the repeat runs, not every such curve was filed as active; the % refers to the signal ratio)
# How it was run: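 Read-out: beta-lactamase FRET fluorescence. Cell line: ER-beta-UAS-bla HEK293T in 2% charcoal-stripped FBS. Exposure: 16 hr at 37C. Substrate step: 2 h at room temperature.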
# [10] = qHTS assay to identify small molecule agonists of the androgen receptor (AR) signaling pathway in the presence of an antagonist - cell viability counter screen (AID 1259379);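 also: MDA-kb2 human breast cancer cells carrying an MMTV luciferase reporter; series mostly up to about 92 µM; nearly all actives have a fitted effect of over 25% in size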
# How it was run: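 Seed MDA-kb2 at 3,000 cells/well; incubate 5 hr, 37C, 0% CO2. Add nilutamide to 3.0uM final, then pin compounds at 15 concentrations. Incubate 16 hr. Add CellTiter-Fluor at 15 hr, read fluorescence after 1 hr.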
# [11] = qHTS assay to identify small molecule agonists of the estrogen receptor beta (ER-beta) signaling pathway - cell viability counter screen (AID 1259380); also: nearly all actives have a fitted effect of over 30% in size; also: potency is read from the fitted curve at half-maximal effect
# How it was run: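 CellTiter-Glo read, 30 min RT, same wells as bla assay; cells ER-beta-UAS-bla HEK293T; 16 hr compound, 37C; medium 2% charcoal-stripped FBS.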
# [12] = qHTS assay to identify small molecule antagonists of the estrogen receptor beta (ER-beta) signaling pathway - cell viability counter screen (AID 1259382); also: nearly all actives have a fitted effect of over 55% in size; also: potency is read from the fitted curve at half-maximal effect;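 as to activity change, negative = cytotoxicity: HEK293T cells carrying ER-beta-UAS-bla reporter stimulated with estradiol; series mostly up to about 92 µM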
# How it was run: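 In this multiplexed counter screen, cells were seeded at 2,000 per well in medium with 2% charcoal-stripped FBS and incubated 6 hr before compound and 1nM final E2 were added. Sixteen hours later, ATP-based luminescence reported viability.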
# [13] = target: Estrogen receptor (Homo sapiens) (UniProt P03372); assay: qHTS assay to identify small molecule agonists of the estrogen receptor alpha (ER-alpha) signaling pathway in the presence of an antagonist (AID 1259383; calls by dose curve; also: top concentration of the series differs between compounds; nearly all actives have a fitted effect of over 15% in size)
# How it was run: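 Stably transfected VM7Luc4E2 reporter cells, kept 5 days in charcoal-stripped serum, received ICI-182,780 at 10.0nM final before compound addition. Following 22hr incubation at 37C and 5% CO2, luciferase signal was read by luminescence.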
# [14] = qHTS assay to identify small molecule agonists or antagonists of the thyroid stimulating hormone receptor (TSHR) signaling pathway - wild type cell line counter screen (AID 1259384; calls by dose curve)
# How it was run: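 Counter screen in untransfected Hek293: compounds (15-point titration, triplicate) plus phosphodiesterase inhibitor Ro20-1724 added after 18 h plating; 30 min RT. Intracellular cAMP via competitive d2/cryptate immunoassay, 1 h incubation.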
# [15] = target: Thyrotropin receptor (Homo sapiens) (UniProt P16473); assay: qHTS assay to identify small molecule antagonists of the thyroid stimulating hormone receptor (TSHR) signaling pathway (AID 1259385; calls by dose curve; also: nearly all actives have a fitted effect of over 20% in size)
# How it was run: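 Antagonist mode: compound-treated TSHR-expressing HEK293 cells were stimulated with 1.5 ng/mL TSH (final) in presence of Ro20-1724 for 30 min at RT. HTRF cAMP detection after 1 h; each compound tested at 15 concentrations, triplicate.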
# [16] = qHTS assay to identify small molecule agonists of the estrogen receptor alpha (ER-alpha) signaling pathway in the presence of an antagonist - cell viability counter screen (AID 1259386);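 also: series mostly up to about 92 µM; cells exposed to compounds for 22 h at 37 °C before the viability read; nearly all actives have a fitted effect of over 30% in size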
# How it was run: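 Viability counter screen using VM7Luc4E2 (full-length ER-alpha, four ERE-luciferase). The cells were treated with compounds alongside ICI-182,780 10.0nM for 22hr, and live-cell protease fluorescence was quantified with CellTiter-Fluor.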
# [17] = target: Estrogen receptor beta (Homo sapiens) (UniProt Q92731); assay: qHTS assay to identify small molecule antagonists of the estrogen receptor beta (ER-beta) signaling pathway (AID 1259378; active = well fitted inhibition curve with a large enough effect in the signal ratio in the repeat runs, not every such curve was filed as active; the % refers to the signal ratio)
# How it was run: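 Antagonist mode: compounds added to beta-lactamase reporter HEK293T ER-beta-UAS cells stimulated with E2 (1nM final), 16 hr at 37C. LiveBLAzer B/G FRET substrate, 2 hours room temperature, fluorescence read-out.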
# [18] = target: Androgen receptor (Homo sapiens) (UniProt P10275); assay: qHTS assay to identify small molecule antagonists of the androgen receptor (AR) signaling pathway using the MDA cell line in the presence of 0.5 nM R1881 (AID 1259243); also: potency is read from the fitted curve at half-maximal effect; nearly all actives have a fitted effect of over 50% in size
# How it was run: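 Reporter cells cultured without CO2 receive test chemicals, then 0.5 nM R1881 final; after 16 hr at 37C, ONE-Glo is added and light output recorded.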
# [19] = target: Androgen receptor (Homo sapiens) (UniProt P10275); assay: qHTS assay to identify small molecule agonists of the androgen receptor (AR) signaling pathway in the presence of an antagonist (AID 1259381; calls by dose curve; also: nearly all actives have a fitted effect of over 15% in size)
# How it was run: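 Test compounds at 15 concentrations were incubated for 16hr with MDA-kb2 reporter cells in presence of 3.0uM nilutamide (final). Signal: ONE-Glo luciferase luminescence.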
# [20] = qHTS assay to identify small molecule phospholipidosis (PLD) inducers (AID 1259344; active = well fitted curve in the direction sought with a large enough effect; an effect the other way counts as inactive or inconclusive)
# How it was run: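 Phospholipidosis is scored by imaging LipidTOX-stained pits in HepG2 cells exposed to compound for 24 h at 37 C; pit counts and integrated intensities per well and per cell serve as outputs.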
# Sequence of Estrogen receptor (Homo sapiens) (P03372 whole entry, looked up): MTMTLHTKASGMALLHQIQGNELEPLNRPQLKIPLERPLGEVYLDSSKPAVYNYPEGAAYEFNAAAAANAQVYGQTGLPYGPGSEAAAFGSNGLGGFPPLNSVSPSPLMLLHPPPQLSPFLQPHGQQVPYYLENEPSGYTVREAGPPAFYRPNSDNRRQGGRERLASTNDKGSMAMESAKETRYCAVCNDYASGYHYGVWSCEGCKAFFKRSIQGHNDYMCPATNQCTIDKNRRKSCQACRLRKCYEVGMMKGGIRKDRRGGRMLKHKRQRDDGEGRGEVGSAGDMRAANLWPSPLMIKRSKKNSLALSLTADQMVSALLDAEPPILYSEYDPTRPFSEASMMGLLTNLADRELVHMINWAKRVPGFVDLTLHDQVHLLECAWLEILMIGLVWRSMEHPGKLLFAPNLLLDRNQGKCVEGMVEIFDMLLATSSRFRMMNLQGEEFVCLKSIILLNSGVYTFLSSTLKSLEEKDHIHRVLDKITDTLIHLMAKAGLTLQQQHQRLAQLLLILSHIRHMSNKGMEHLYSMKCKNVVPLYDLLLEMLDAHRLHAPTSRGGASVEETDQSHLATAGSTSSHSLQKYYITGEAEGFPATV
# Sequence of Androgen receptor (Homo sapiens) (P10275 whole entry, looked up): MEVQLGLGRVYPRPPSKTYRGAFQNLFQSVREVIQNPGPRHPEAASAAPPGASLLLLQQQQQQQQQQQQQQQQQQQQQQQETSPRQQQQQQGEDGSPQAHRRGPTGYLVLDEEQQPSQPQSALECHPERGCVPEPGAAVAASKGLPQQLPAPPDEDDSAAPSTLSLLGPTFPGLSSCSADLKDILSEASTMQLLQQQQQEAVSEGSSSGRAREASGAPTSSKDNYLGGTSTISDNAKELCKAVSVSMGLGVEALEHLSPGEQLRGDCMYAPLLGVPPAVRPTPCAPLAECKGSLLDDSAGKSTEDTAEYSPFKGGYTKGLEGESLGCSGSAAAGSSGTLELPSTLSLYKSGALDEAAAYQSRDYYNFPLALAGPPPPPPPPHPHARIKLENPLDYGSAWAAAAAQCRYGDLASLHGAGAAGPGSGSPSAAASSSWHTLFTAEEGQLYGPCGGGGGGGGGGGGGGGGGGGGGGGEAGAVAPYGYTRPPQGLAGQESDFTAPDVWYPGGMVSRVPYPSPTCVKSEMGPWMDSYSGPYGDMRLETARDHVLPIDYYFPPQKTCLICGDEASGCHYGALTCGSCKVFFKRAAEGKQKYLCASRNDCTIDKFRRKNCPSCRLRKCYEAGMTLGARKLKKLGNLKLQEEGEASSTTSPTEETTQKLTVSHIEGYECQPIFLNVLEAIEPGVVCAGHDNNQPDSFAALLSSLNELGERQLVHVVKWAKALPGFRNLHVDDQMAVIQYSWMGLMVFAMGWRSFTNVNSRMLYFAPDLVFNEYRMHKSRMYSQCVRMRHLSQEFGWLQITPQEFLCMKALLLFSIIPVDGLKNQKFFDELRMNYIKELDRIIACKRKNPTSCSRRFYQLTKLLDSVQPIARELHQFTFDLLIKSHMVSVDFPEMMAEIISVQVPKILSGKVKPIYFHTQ
# Sequence of Thyrotropin receptor (Homo sapiens) (P16473 whole entry, looked up): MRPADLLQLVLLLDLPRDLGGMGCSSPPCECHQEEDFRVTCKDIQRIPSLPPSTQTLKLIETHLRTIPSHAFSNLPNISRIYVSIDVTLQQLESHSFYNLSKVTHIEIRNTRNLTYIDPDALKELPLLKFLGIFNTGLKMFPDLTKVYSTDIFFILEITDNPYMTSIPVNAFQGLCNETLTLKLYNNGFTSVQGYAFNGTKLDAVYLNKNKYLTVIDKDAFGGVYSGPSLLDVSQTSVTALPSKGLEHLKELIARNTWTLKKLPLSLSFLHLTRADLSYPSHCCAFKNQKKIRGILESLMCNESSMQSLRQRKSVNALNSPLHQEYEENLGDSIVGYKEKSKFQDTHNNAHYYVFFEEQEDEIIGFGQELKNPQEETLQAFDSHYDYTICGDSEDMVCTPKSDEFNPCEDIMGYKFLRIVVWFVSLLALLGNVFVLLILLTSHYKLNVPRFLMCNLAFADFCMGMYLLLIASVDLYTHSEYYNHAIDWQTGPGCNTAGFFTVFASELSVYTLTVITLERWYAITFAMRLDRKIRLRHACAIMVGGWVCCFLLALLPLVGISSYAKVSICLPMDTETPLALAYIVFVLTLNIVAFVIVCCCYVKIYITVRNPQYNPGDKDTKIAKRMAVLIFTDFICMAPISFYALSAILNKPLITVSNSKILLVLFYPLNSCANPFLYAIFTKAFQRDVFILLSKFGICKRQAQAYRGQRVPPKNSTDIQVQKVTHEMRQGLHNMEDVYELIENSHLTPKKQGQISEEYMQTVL
# Sequence of Estrogen receptor beta (Homo sapiens) (Q92731 whole entry, looked up): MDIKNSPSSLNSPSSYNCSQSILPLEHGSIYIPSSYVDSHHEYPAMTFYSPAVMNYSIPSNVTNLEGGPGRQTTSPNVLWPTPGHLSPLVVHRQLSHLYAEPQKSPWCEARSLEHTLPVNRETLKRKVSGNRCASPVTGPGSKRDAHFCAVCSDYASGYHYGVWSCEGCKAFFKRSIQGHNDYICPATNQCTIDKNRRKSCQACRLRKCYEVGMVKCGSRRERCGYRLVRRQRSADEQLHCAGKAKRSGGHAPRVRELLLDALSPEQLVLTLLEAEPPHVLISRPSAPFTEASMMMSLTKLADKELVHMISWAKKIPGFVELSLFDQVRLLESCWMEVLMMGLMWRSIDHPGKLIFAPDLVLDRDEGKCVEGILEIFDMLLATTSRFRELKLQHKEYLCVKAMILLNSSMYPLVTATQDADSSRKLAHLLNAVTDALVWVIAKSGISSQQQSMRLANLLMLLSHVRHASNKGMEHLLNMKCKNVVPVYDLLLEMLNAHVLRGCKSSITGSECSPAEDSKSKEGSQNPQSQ
smiles,measurement,setting,value
CC(C)(C)C(=O)C(Oc1ccc(Cl)cc1)n1ccnc1 (stereo not given),Potency,[1],inactive
same,Potency,[2],inactive
same,Potency,[3],inactive
same,Potency,[4],inactive
same,Potency,[5],inactive
same,Potency,[6],inactive
same,Potency,[7],inactive
same,Potency,[8],inactive
same,Potency,[9],inactive
same,Potency,[10],inactive
same,Potency,[11],1.19 µM (active)
same,Potency,[12],inactive
same,Potency,[13],inactive
same,outcome,[14],inactive
same,Potency,[15],inactive
same,Potency,[16],inactive
O=Cc1c(Cl)cccc1Cl,Potency,[1],inactive
same,Potency,[2],inactive
same,Potency,[3],inactive
same,Potency,[4],inactive
same,Potency,[5],inactive
same,Potency,[6],inactive
same,Potency,[7],inactive
same,Potency,[8],inactive
same,Potency,[9],inactive
same,Potency,[17],inactive
same,Potency,[10],inactive
same,Potency,[11],inactive
same,Potency,[12],inactive
same,outcome,[14],inactive
same,Potency,[15],inactive
same,Potency,[16],inactive
CCCCC1C(=O)N(c2ccccc2)N(c2ccc(O)cc2)C1=O (stereo not given),Potency,[1],inactive
same,Potency,[18],26.6 µM (active)
same,Potency,[5],13.3 µM (active)
same,Potency,[6],16.8 µM (active)
same,Potency,[8],7.5 µM (active)
same,Potency,[11],23.7 µM (active)
same,Potency,[19],inactive
same,Potency,[12],29.8 µM (active)
same,Potency,[16],inactive
CC(=O)Oc1ccc(C(=C2CCCCC2)c2ccc(OC(C)=O)cc2)cc1,Potency,[1],inactive
same,Potency,[2],inactive
same,outcome,[20],inactive
same,Potency,[3],inactive
same,Potency,[5],inactive
same,Potency,[6],inactive
same,Potency,[9],inactive
same,Potency,[10],inactive
same,Potency,[12],inactive
same,outcome,[14],inactive
same,Potency,[15],inactive
same,Potency,[16],inactive
CC1CN(c2cc3c(cc2F)c(=O)c(C(=O)O)cn3-c2ccc(F)cc2F)CCN1 (stereo not given),"viability change, negative = cytotoxic",[1],6.65% [at 8.39 µM]
same,"activity change, negative = inhibition",[2],-1% [at 8.39 µM]
same,outcome,[20],inactive
same,"activity change, negative = inhibition",[3],-3.12% [at 8.39 µM]
same,"viability change, negative = cytotoxic",[5],-8.68% [at 8.39 µM]
same,"viability change, negative = cytotoxic",[6],5.63% [at 8.39 µM]
same,activity change,[7],"0.373% [at 8.39 µM, stronger effect = higher value]"
same,activation,[9],-1.89% [at 8.39 µM]
same,"activity, negative = inhibition",[17],1.81% [at 8.39 µM]
same,"activity change, negative = cytotoxicity",[10],0.826% [at 8.39 µM]
same,activation,[13],0.293% [at 8.39 µM]
same,cAMP activity change,[14],-5.92% [at 8.39 µM]
same,"activity change, negative = inhibition",[15],-6.71% [at 8.39 µM]
ON(Cc1ccccc1)Cc1ccccc1,Potency,[1],inactive
same,Potency,[2],inactive
same,Potency,[3],inactive
same,Potency,[4],inactive
same,Potency,[5],inactive
same,Potency,[6],inactive
same,Potency,[7],inactive
same,Potency,[8],inactive
same,Potency,[10],inactive
same,Potency,[11],inactive
same,Potency,[19],inactive
same,Potency,[12],inactive
same,Potency,[13],inactive
same,outcome,[14],inactive
same,Potency,[15],inactive
same,Potency,[16],inactive
CN1Cc2cc(C(=O)N3CCC(C4CCNCC4)CC3)ccc2N[C@@H](CC(=O)O)C1=O,Potency,[1],inactive
same,Potency,[2],inactive
same,Potency,[3],inactive
same,Potency,[4],inactive
same,Potency,[5],inactive
same,Potency,[6],inactive
same,Potency,[7],inactive
same,Potency,[8],inactive
same,Potency,[9],inactive
same,Potency,[17],inactive
same,Potency,[10],inactive
same,Potency,[11],inactive
same,Potency,[12],inactive
same,Potency,[13],inactive
same,outcome,[14],inactive
same,Potency,[16],inactive
O=C(O)C(Cc1cc(I)c(O)c(I)c1)c1ccccc1 (stereo not given),Potency,[1],inactive
same,Potency,[2],inactive
same,Potency,[3],inactive
same,Potency,[4],inactive
same,Potency,[5],inactive
same,Potency,[6],inactive
same,Potency,[7],inactive
same,Potency,[8],inactive
same,Potency,[9],inactive
same,Potency,[17],inactive
same,Potency,[10],inactive
same,Potency,[11],inactive
same,Potency,[12],inactive
same,Potency,[13],inactive
same,outcome,[14],inactive
same,Potency,[15],inactive
same,Potency,[16],inactive
